# Reference: PubChem BioAssay AID743105 (Vanderbilt Specialized Chemistry Center, 2013)
# Calls of active or inactive are those of the source. No rule for the calls is given here.
# Target: Muscarinic acetylcholine receptor M4 (Homo sapiens) (UniProt P08173)
# Assay: human M4 receptor modulation in M5 NAM selectivity check, counter-screen for M5 NAM project, cell-based, CHO-K1 hM4/Gqi5, Fluo-4 calcium flux, ACh EC20 (AID 743105)
# Conditions: series mostly up to 30 µM; response, % of max ACh: at the top concentration
# Muscarinic acetylcholine receptor M4 (Homo sapiens), sequence (P08173 whole entry, looked up): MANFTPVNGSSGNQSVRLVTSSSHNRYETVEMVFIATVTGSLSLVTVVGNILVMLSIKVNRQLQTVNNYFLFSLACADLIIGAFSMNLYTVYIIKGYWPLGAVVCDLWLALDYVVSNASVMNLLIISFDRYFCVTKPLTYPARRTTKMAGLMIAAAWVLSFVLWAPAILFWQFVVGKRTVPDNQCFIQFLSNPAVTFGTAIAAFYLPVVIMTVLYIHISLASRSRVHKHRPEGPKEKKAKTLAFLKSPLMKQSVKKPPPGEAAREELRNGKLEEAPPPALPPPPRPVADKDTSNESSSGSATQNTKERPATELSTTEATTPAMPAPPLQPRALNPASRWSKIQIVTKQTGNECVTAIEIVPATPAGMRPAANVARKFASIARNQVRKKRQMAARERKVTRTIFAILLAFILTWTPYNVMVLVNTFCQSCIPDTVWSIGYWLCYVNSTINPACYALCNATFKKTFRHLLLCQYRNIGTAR
row,SMILES,"response, % of max ACh"
1,O=C(c1ccc(F)c(F)c1)N1CCN2C(=O)c3ccccc3C12c1ccc(Cl)cc1 (stereo not given),92.4 (inactive)
2,O=C(c1ccc(F)cc1)N1CCN2C(=O)c3ccccc3C12c1ccccc1 (stereo not given),71.3 (inactive)
3,O=C(c1ccc(F)c(F)c1)N1CCN2C(=O)c3ccccc3C12c1ccccc1 (stereo not given),94.7 (inactive)
4,O=C(c1ccc(F)c(F)c1)N1CCN2C(=O)c3ccccc3[C@@]12c1ccc(Cl)cc1,88 (inactive)
5,O=C(c1cc(F)cc(F)c1)N1CCN2C(=O)c3ccccc3C12c1ccc(Cl)cc1 (stereo not given),86.8 (inactive)
